Data taken from PubChem BioAssay (NCI).
The panel holds about 83,000 compounds, 20% with a hit somewhere; the sample as a whole holds those more often.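 Interpretation: 100, growth as untreated; towards 0, rising growth inhibition; 0, no net growth; 0 to -100, cell death. Compounds scoring below 10 were considered active.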 Calls of active or inactive are those of the source.

Tests used:
Assay in all cases: NCI-60 one-dose screen, 48 h (100 = growth as untreated, 0 = no growth, -100 = all killed)
Conditions in all cases: 10 µM unless noted
[1] = system: NCI-H23 lung
[2] = system: NCI-H322M lung
[3] = system: HOP-62 NSCLC
[4] = system: NCI-H460 lung
[5] = system: HOP-92 NSCLC
[6] = system: NCI-H522 lung
[7] = system: A549/ATCC NSCLC
[8] = system: 786-0 renal
[9] = system: DU-145 prostate
[10] = system: K-562 leukemia
[11] = system: MALME-3M melanoma
[12] = system: MDA-MB-231 breast
[13] = system: RXF 393 renal
[14] = system: SF-268 CNS
[15] = system: SF-295 CNS
[16] = system: SF-539 CNS
[17] = system: UACC-257 melanoma
[18] = system: M14 melanoma
[19] = system: HCT-15 colon
[20] = system: COLO 205 colon

Measured: growth

COc1ccc(C2=C(c3cccc(OC)c3)C(=O)c3ccc(C)nc3C2=O)cc1
inactive: [1] 37.5% | [2] 76.4% | [3] 34.4% | [4] 13.4% | [5] 80% | [6] 40.9% | [7] 40.8% | [8] 67.8% | [9] 54.3% | [10] 19.9% | [11] 52.4% | [12] 29.4% | [13] 33.3% | [14] 48% | [15] 56.2% | [16] 43% | [17] 67.8% | [18] 42% | [19] 18.6%

Nc1nc2c(ncn2[C@@H]2O[C@H](CS)[C@@H](O)[C@H]2O)c(=O)[nH]1
inactive: [1] 102% | [2] 93.3% | [3] 100% | [4] 102% | [5] 103% | [6] 97.4% | [7] 96.6% | [8] 106% | [9] 105% | [10] 97.2% | [11] 97.5% | [12] 99.3% | [13] 111% | [14] 99.7% | [15] 98.2% | [16] 102% | [17] 94.7% | [18] 102% | [19] 101%

CCC1=C[C@@H]2CN(C1)Cc1c([nH]c3ccccc13)[C@@](C(=O)OC)(c1cc3c(cc1OC)N(C)[C@H]1[C@@](O)(C(=O)OC)[C@H](OC(C)=O)[C@]4(CC)[C@@H]5C[C@@H]5CN5CC[C@]31[C@@H]54)C2
active: [1] 5.89% | [4] 0.48% | [6] -14.5% | [20] -86% | [9] -17.9% | [10] -10% | [11] -63.9% | [12] -45.4% | [14] 8.9% | [16] -17.5% | [18] -22.3%
inactive: [2] 49.3% | [3] 17.4% | [5] 21.2% | [8] 11.2% | [13] 29.5% | [15] 20.1% | [17] 32.8% | [19] 13.4%

O=C(/C=C/c1ccc(C(F)(F)F)cc1)c1ccc(Nc2nc(NCCO)nc(N3CCOCC3)n2)cc1
inactive: [1] 39.4% | [2] 40.5% | [3] 33% | [4] 11.7% | [5] 64% | [6] 45.6% | [7] 13.1% | [9] 13% | [11] 97% | [12] 46.7% | [13] 73.9% | [14] 36% | [15] 81.4% | [16] 50.6% | [17] 98.9% | [18] 37.5%
active: [8] -2.96% | [10] 5.46% | [19] 7.59%

O=c1c(-c2nc3ccccc3[nH]2)cc2ccccc2n1Cc1cn(Cc2ccccc2Cl)nn1
inactive: [1] 56.9% | [2] 52.3% | [3] 35.1% | [5] 11.3% | [6] 45.1% | [20] 54% | [9] 18.1% | [10] 30.7% | [13] 13.1% | [14] 45.2% | [15] 32.9% | [17] 56.8% | [18] 38.4% | [19] 19.7%
active: [4] 6.86% | [8] -20.2% | [11] 5.45% | [12] -21% | [16] 4.13%

Cc1ccc2sc3c(NCCCNCCO)nc4ccccc4c3c(=O)c2c1
active: [4] -81.6% | [7] 0.19% | [9] 4.48% | [10] -48.5% | [18] -44.3% | [19] -8.68%
inactive: [1] 75.2% | [2] 73.1% | [3] 50.9% | [5] 35.3% | [6] 27.2% | [8] 54% | [11] 85% | [12] 23.8% | [13] 44.5% | [14] 47.7% | [15] 84.2% | [16] 78.6% | [17] 72.7%

Cc1cccc2c(=O)c3c(sc12)c(NCCN)nc1ccccc13
active: [1] -13.2% | [2] -38.3% | [3] -64.6% | [4] -75.3% | [6] -56.3% | [7] -75.2% | [8] -37.4% | [9] -87.9% | [10] -45.2% | [11] -74.2% | [12] -75.6% | [14] 6.22% | [15] -75.3% | [16] -85.7% | [17] -17.6% | [18] -75.7% | [19] -79.9%
inactive: [5] 27.7% | [13] 34.1%

CNCCNc1nc2ccccc2c2c(=O)c3cccc(C)c3sc12
inactive: [1] 58.2% | [2] 40.9% | [3] 25.6% | [5] 44% | [6] 27.8% | [7] 35.7% | [8] 57.3% | [9] 27.8% | [13] 50.8% | [14] 53.7% | [15] 76% | [16] 52.4% | [17] 82%
active: [4] 9.45% | [10] -52.5% | [11] -11.3% | [12] -18% | [18] -40.9% | [19] -21.3%
